In the OligoGym collection one finds sensor-assay potency score (higher = more potent) data, which are given here for 40 sequences.
Also: reference of the scale not given here.

One assay deals with CENPE. Kind of assay: pooled miR-30 sensor sort-seq; sequence = guide strand. As to conditions: shRNA.
TTAGTTGCATCTCTTGATCTTT showed a sensor-assay potency score (higher = more potent) of 0.409.

The sequence TTTGTCAATAGTTTCCTGCTGC came in with a sensor-assay potency score (higher = more potent) of 0.514.

On to TTCTTGAGTATCTATATTCATG, for which the sensor-assay potency score (higher = more potent) is -0.957.

In the case of TTTATCAATAGTTTCTTGGTGC, the sensor-assay potency score (higher = more potent) is 0.371.

The sequence TTGAGAGTCTATGTATTCCTGT came in with a sensor-assay potency score (higher = more potent) of 0.505.

Sequence TTTGCTTGTATGTAGTTGCAAG displayed a sensor-assay potency score (higher = more potent) of -0.96.

With TTGACATCTTTTTTTAACGTAA, the sensor-assay potency score (higher = more potent) is -0.388.

Turning to TATAGTACCATTGTAGCCTTGT, the sensor-assay potency score (higher = more potent) was found to be 0.768.

In the case of TTGTGTGGTAGGATTAACCTGG, the sensor-assay potency score (higher = more potent) turned out to be 0.117.

In another assay the target is CENPO. The assay is described as above. As to conditions: shRNA.
TAAGCATTCAGGTACTCGCAGA had a sensor-assay potency score (higher = more potent) of -0.982.

For the sequence TAGGTTTAGAAACCTCCTCAGC, the sensor-assay potency score (higher = more potent) was -1.26.

Sequence TTTTGCAGCTATCTCTTCCAGG showed a sensor-assay potency score (higher = more potent) of 0.117.

TTTAGGTTTAGAAACCTCCTCA: the sensor-assay potency score (higher = more potent) is 0.397.

As for TTGATCTCCACTGTTTGGTTGG, the sensor-assay potency score (higher = more potent) is 0.162.

Sequence TTGCTCATTGATCTCCACTGTT gave a sensor-assay potency score (higher = more potent) of -0.258.

The sequence TATTTTTTGAAACTGAAGGAAG yielded a sensor-assay potency score (higher = more potent) of -1.18.

Consider TATTTCTCTGATGTGCTCCCAG, for which the sensor-assay potency score (higher = more potent) is -0.111.

For the sequence TTATTTTTTGAAACTGAAGGAA, the sensor-assay potency score (higher = more potent) is -0.369.

For TTATACAGCAATCTAGCACAGA, the sensor-assay potency score (higher = more potent) is -0.484.

As to TTGAAACTGAAGGAAGTCCCGA, the sensor-assay potency score (higher = more potent) is 0.077.

In the case of TTTCTGTATGACAAGGTCCACA, the sensor-assay potency score (higher = more potent) was -1.24.

The target of another assay is CEP110. The description is as above. The conditions noted are these: shRNA.
As to TAAACCAAAAACTTGCTCCTGA, the sensor-assay potency score (higher = more potent) was 0.902.

The sequence TTTATGGTCTTGATAGTCCAAA gave a sensor-assay potency score (higher = more potent) of -1.01.

TTTCTTTCTGTCAAGAACTGGT: the sensor-assay potency score (higher = more potent) was -0.248.

The sequence TTGTAGTCTACCACTCAACTGC came in with a sensor-assay potency score (higher = more potent) of 0.0361.

For the sequence TTGCATTGCTGAAATGTCGTTA, the sensor-assay potency score (higher = more potent) was found to be 0.524.

Turning to TAACAGATTATTGTCATCCTGC, the sensor-assay potency score (higher = more potent) was determined as 0.569.

TTATGTTTAGACATCTGCCTTA: the sensor-assay potency score (higher = more potent) is 0.679.

On to TTCATCTGCAATCTCAACTTGC, for which the sensor-assay potency score (higher = more potent) worked out at 0.351.

For TAGTTGTATAGCTTCTTCCAGT, the sensor-assay potency score (higher = more potent) was -0.43.

Sequence TAGTCTACCACTCAACTGCTTG gave a sensor-assay potency score (higher = more potent) of -1.16.

With TTCTTTTTCTCTAACTCTCGGA, the sensor-assay potency score (higher = more potent) was -0.414.

Regarding TTTCTCAATTTCTAGGACCTGT, the sensor-assay potency score (higher = more potent) is -0.0728.

Another assay has as its target CEP55. Described as above. The conditions noted are these: shRNA.
TTTGTGAATACAACAGCTGATT: the sensor-assay potency score (higher = more potent) was -0.95.

In the case of TAGTAGTCTCAGTAGACGCTGC, the sensor-assay potency score (higher = more potent) was -0.26.

Sequence TTAACAATTTTAGCTAAGCAGA had a sensor-assay potency score (higher = more potent) of -1.37.

Regarding TTTATTGATGAGTTGAAGCAGT, the sensor-assay potency score (higher = more potent) is -0.0395.

Sequence TTTTCTTCGAAATTCACTCAGT displayed a sensor-assay potency score (higher = more potent) of 0.403.

Consider TCTTTGTGAATACAACAGCTGA, for which the sensor-assay potency score (higher = more potent) is -0.875.

Consider TTTATGCCTATCATCTTCCAGA, for which the sensor-assay potency score (higher = more potent) was -0.706.
